According to the OligoGym collection:

molecular target: MAFG; assay: pooled miR-30 sensor sort-seq; sequence = guide strand; settings: shRNA
Further: reference of the scale not given here.

Sequence | sensor-assay potency score (higher = more potent)
TTTATCGGGGACACACTCTAGC | -0.0679
TTAGCAATAAATACTGCGCAGG | -0.418
TATAATTAATTTAATAACTTTG | -0.864
TTTAGCAATAAATACTGCGCAG | -0.617
TTTACTATTGTGATGACGCTGG | 0.761
TTCTATTATACTTTCTTCCCTT | -0.191
TCGAGCTCCAGCTTCATGCTGG | -0.0457
ATAATGTCTGATAACTCTGTGT | -0.547
TTATATATCACAAACATACACT | -0.989
TAGATCTTTAATAACCTCCATC | -0.748
TATATAAAAACTAAACTCCAAC | -1.06
TACTATTGTGATGACGCTGGTG | 0.19

molecular target: MAF; assay: as above; settings: shRNA

Sequence | sensor-assay potency score (higher = more potent)
TCATCCAGTAGTAGTCTTCCAG | -0.918
TTTCAGGGTCCGCCTCTTCTGC | -1.55
TTGAGGTGGTCGACTTGCTGCA | -0.511
TCCCTCTCGCGCACCAGCCTGG | -1.61
TGCTGCACCCTCTTGAAGCGGC | -0.694
AACTTCTCGTATTTCTCCTTGT | -0.264
TTCAGCTCGCGCACAGACATGG | -0.726
TCGACTTGCTGCAGCAGCTGGT | -0.659
TAGCCGGTCATCCAGTAGTAGT | -1.7
TTTTCTCGGAAGCCGCTGCTCA | -0.816

molecular target: MAGEA2B; assay: as above; settings: shRNA

Sequence | sensor-assay potency score (higher = more potent)
TCTTCCTACTGATTGCTGCTTG | -0.703
TAGTGTATGGTGCAGGACTTTC | -1.11
TTGCATGAGCAGCTTCCTGGGA | -0.244
